Columns and labels:
Assay in all cases: DAPPL (digital affinity profiling via proximity ligation, sequencing); 10 mM Tris-HCl pH 7.5, 50 mM NaCl, 1 mM DTT, 4% glycerol, room temperature, 30 min; GST-TFs on glutathione beads, 16-mer random dsDNA library, 0.1% formaldehyde crosslink after washing; high values mean tight binding
[1] = molecular target: T1, FLI1 (Homo sapiens, UniProt Q01543 1-452); conditions: protein: recombinant; tags: N-terminal GST; dsDNA, one strand shown
T1 sequence: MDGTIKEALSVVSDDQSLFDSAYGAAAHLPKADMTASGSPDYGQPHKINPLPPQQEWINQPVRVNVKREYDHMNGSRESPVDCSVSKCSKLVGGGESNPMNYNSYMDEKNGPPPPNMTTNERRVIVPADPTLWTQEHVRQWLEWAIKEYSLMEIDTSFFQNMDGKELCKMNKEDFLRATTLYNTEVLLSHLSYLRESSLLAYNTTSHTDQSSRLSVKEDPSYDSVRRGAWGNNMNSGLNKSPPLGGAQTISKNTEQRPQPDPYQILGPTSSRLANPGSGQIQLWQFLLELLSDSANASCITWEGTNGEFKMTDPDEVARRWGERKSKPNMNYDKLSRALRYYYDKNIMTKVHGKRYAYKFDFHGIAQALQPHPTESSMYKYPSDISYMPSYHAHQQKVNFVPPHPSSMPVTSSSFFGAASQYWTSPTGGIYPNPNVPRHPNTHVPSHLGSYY
Method in brief: (§1)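 The binding signal reported is, for every hexamer, its read frequency for a factor over its read frequency for the tag-only sample. Reads came from pools of yeast-expressed, GST-fused human transcription factors on glutathione beads, barcoded with DNA and mixed with that sample, which were incubated with 200 nmole of a random double-stranded 16-mer DNA library in Tris/NaCl/DTT/glycerol buffer at room temperature for 30 min. After washing, the pools were crosslinked with 0.1% formaldehyde, proximity-ligated with BsaI/T4 ligase for 1 h at 37 °C, PCR-amplified and sequenced on an Illumina NextSeq500.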

[2] = molecular target: T2, ELK1 (Homo sapiens, UniProt P19419 1-428); conditions: protein: recombinant; tags: N-terminal GST; dsDNA, one strand shown
T2 sequence: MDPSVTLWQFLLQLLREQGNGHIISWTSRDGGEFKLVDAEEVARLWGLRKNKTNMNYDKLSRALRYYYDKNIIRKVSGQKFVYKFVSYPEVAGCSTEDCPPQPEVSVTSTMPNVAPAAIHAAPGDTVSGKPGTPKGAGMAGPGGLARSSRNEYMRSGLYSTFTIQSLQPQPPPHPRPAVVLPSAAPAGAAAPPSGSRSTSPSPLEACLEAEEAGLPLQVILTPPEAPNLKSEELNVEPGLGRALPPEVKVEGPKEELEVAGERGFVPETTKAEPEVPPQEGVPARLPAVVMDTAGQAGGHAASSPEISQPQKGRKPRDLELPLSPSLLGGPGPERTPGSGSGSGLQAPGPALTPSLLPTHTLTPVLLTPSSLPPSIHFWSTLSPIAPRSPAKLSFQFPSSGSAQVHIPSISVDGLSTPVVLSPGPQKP
Method in brief: as §1

[3] = molecular target: T3, GABPA (Homo sapiens, UniProt Q06546 1-454); conditions: protein: recombinant; tags: N-terminal GST; dsDNA, one strand shown
T3 sequence: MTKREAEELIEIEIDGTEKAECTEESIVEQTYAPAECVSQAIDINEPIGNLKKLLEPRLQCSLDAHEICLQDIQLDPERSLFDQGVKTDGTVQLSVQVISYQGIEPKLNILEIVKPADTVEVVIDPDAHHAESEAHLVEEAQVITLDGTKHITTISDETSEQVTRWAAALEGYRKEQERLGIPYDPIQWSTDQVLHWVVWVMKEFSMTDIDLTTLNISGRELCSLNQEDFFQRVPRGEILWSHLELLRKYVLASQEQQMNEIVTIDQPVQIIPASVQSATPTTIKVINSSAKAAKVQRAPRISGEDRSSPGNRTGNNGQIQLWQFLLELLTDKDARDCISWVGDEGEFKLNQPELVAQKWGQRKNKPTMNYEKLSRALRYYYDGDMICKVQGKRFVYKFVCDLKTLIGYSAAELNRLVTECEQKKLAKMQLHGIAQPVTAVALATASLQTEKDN
Method in brief: as §1

[4] = molecular target: T4, ERG (Homo sapiens, UniProt P11308 1-479); conditions: protein: recombinant; tags: N-terminal GST; dsDNA, one strand shown
T4 sequence: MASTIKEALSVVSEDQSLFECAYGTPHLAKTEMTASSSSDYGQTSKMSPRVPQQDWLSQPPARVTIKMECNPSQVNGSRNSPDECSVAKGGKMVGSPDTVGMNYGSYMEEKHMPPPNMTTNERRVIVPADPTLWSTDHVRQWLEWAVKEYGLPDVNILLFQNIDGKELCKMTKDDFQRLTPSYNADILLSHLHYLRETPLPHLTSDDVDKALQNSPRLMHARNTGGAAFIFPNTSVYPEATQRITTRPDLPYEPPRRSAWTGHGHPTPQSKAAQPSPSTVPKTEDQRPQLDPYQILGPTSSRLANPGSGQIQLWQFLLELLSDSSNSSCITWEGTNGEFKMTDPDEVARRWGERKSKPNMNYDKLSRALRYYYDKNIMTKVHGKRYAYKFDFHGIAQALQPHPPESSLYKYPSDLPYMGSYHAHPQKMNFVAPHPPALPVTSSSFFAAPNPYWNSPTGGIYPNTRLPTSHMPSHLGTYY
Method in brief: as §1

[5] = molecular target: ELF1 (Homo sapiens, UniProt P32519 1-619); conditions: protein: recombinant; tags: N-terminal GST; dsDNA, one strand shown
Method in brief: as §1

[6] = molecular target: T5, EHF (Homo sapiens, UniProt Q9NZC4 1-300); conditions: protein: recombinant; tags: N-terminal GST; dsDNA, one strand shown
T5 sequence: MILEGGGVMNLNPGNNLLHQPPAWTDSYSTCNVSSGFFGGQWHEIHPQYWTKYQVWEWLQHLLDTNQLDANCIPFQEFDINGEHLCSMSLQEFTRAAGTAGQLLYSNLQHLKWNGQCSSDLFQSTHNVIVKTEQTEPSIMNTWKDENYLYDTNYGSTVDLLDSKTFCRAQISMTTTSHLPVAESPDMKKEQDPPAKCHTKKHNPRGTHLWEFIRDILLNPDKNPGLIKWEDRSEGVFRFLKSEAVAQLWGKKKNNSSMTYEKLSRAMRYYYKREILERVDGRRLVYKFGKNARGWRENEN
Method in brief: as §1

[7] = molecular target: SPI1 (Homo sapiens, UniProt P17947 1-270); conditions: protein: recombinant; tags: N-terminal GST; dsDNA, one strand shown
Method in brief: as §1

[8] = molecular target: SPIB (Homo sapiens, UniProt Q01892 1-262); conditions: protein: recombinant; tags: N-terminal GST; dsDNA, one strand shown
Method in brief: as §1

[9] = molecular target: T6, ELK3 (Homo sapiens, UniProt P41970 1-407); conditions: protein: recombinant; tags: N-terminal GST; dsDNA, one strand shown
T6 sequence: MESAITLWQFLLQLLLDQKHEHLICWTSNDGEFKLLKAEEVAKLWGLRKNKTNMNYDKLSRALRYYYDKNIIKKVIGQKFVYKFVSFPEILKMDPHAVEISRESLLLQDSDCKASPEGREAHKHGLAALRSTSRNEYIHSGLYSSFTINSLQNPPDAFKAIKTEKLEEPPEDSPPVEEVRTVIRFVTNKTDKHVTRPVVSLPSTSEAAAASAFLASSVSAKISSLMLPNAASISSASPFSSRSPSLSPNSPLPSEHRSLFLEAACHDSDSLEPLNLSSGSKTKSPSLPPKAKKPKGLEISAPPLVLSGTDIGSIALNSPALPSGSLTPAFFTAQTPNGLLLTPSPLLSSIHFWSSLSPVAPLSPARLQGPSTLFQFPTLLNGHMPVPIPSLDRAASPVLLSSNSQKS
Method in brief: as §1

[10] = molecular target: T7, FEV (Homo sapiens, UniProt Q99581 1-238); conditions: protein: recombinant; tags: N-terminal GST; dsDNA, one strand shown
T7 sequence: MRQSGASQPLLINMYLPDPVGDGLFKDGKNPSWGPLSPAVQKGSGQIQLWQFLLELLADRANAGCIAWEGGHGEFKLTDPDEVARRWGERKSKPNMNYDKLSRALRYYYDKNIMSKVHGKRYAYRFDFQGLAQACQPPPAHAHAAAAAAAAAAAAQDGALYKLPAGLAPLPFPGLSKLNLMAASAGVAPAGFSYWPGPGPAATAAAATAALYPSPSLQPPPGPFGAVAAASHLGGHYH
Method in brief: as §1

[11] = molecular target: ETV5 (Homo sapiens, UniProt P41161 1-510); conditions: protein: recombinant; tags: N-terminal GST; dsDNA, one strand shown
Method in brief: as §1

[12] = molecular target: HSF1 (Homo sapiens, UniProt Q00613 1-529); conditions: protein: recombinant; tags: N-terminal GST; chain copies: 3; dsDNA, one strand shown
Method in brief: as §1

[13] = molecular target: T8, SPIC (Homo sapiens, UniProt Q8N5J4 1-248); conditions: protein: recombinant; tags: N-terminal GST; dsDNA, one strand shown
T8 sequence: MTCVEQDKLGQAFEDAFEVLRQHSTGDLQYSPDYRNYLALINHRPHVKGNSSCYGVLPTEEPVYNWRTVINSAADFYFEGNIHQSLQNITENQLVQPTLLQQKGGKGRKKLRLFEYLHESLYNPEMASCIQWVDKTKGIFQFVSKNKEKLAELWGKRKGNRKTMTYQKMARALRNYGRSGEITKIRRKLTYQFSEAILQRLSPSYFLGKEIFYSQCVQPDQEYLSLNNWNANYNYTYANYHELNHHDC
Method in brief: as §1

[14] = molecular target: ELF4 (Homo sapiens, UniProt Q99607 1-663); conditions: protein: recombinant; tags: N-terminal GST; dsDNA, one strand shown
Method in brief: as §1

[15] = molecular target: T9, ELK4 (Homo sapiens, UniProt P28324-2 1-405); conditions: protein: recombinant; tags: N-terminal GST; dsDNA, one strand shown
T9 sequence: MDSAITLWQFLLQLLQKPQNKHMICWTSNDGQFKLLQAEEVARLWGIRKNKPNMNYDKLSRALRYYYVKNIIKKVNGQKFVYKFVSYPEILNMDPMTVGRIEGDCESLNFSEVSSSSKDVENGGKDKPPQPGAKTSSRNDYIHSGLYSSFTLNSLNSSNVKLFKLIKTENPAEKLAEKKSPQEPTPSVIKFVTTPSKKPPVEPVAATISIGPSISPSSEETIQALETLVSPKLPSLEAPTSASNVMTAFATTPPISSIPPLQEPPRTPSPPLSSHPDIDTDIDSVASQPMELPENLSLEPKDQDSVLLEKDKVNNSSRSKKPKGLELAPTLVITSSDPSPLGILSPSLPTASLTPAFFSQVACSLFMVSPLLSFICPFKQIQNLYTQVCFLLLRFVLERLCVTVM
Method in brief: as §1

[16] = molecular target: T10, ETV2 (Homo sapiens, UniProt O00321 1-342); conditions: protein: recombinant; tags: N-terminal GST; dsDNA, one strand shown
T10 sequence: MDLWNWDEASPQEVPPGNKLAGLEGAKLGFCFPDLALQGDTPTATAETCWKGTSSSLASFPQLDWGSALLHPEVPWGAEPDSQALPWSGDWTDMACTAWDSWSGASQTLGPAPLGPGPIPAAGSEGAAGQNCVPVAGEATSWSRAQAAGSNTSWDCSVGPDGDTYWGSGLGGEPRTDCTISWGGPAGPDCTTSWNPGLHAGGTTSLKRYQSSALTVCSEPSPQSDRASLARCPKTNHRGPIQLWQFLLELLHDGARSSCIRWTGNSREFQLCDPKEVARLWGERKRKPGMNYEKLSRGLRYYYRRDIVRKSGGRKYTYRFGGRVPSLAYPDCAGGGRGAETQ
Method in brief: as §1

[17] = molecular target: T11, ELF3 (Homo sapiens, UniProt P78545 1-371); conditions: protein: recombinant; tags: N-terminal GST; dsDNA, one strand shown
T11 sequence: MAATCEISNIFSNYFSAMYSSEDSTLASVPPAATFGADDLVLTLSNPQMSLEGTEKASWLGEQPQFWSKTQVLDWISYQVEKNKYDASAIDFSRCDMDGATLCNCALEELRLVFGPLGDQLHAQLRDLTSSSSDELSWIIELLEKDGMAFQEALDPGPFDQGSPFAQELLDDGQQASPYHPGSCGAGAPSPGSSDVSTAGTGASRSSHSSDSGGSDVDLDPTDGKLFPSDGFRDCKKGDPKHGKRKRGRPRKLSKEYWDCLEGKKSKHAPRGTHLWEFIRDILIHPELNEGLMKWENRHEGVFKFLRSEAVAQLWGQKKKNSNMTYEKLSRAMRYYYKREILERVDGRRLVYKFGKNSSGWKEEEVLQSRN
Method in brief: as §1

[18] = molecular target: ETV1 (Homo sapiens, UniProt P50549 1-477); conditions: protein: recombinant; tags: N-terminal GST; dsDNA, one strand shown
Method in brief: as §1

ETV5, sequence (P41161 whole entry): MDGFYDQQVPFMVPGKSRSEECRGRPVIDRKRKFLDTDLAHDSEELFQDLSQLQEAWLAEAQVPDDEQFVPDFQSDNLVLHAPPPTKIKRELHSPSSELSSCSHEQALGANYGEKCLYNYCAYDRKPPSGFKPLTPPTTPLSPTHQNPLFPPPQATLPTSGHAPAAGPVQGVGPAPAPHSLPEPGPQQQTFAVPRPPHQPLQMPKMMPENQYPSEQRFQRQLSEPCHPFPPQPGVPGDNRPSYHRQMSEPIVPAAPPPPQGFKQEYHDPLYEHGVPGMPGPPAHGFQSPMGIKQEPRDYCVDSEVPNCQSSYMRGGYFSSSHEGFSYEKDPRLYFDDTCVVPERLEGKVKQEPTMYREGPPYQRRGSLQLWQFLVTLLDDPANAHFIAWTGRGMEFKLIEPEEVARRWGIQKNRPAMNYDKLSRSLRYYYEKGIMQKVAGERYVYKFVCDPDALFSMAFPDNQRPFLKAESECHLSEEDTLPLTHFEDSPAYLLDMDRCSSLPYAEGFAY
ETV1, sequence (P50549 whole entry): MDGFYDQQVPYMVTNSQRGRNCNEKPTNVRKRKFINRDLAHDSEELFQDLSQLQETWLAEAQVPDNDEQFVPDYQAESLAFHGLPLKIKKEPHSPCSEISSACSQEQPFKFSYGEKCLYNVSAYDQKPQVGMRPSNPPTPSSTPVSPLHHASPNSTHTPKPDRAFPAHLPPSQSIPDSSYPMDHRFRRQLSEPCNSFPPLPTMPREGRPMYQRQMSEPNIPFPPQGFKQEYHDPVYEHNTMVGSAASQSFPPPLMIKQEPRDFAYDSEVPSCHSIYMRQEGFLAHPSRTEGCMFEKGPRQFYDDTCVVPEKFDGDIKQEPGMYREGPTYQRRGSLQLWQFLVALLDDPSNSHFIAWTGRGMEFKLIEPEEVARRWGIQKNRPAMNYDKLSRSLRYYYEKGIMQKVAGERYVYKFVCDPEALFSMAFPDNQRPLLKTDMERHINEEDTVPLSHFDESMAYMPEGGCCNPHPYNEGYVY
ELF4, sequence (Q99607 whole entry): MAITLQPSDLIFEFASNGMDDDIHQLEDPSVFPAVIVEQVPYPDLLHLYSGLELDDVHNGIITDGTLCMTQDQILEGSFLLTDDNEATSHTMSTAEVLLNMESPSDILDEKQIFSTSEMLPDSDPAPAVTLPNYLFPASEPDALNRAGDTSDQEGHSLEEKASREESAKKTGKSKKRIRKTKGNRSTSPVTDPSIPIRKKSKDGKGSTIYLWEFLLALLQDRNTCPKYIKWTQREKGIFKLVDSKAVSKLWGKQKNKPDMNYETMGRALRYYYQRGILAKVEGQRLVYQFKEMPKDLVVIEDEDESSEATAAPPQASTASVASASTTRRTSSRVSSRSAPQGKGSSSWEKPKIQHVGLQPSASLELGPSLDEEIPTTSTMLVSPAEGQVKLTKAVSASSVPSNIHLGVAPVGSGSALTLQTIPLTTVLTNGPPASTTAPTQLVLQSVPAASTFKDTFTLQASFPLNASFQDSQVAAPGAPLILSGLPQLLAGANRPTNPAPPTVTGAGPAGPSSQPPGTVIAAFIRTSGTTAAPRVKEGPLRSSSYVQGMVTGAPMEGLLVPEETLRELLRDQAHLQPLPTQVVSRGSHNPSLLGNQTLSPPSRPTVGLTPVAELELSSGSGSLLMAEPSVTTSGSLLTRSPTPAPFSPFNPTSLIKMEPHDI
SPIB, sequence (Q01892 whole entry): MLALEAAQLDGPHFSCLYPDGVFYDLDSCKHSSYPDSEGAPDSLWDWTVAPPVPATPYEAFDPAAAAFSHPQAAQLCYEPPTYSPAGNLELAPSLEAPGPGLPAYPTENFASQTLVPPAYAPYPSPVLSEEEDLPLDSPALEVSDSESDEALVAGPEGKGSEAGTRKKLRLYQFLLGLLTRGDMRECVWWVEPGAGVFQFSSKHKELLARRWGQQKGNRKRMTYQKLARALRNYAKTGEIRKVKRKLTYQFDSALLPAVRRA
HSF1, sequence (Q00613 whole entry): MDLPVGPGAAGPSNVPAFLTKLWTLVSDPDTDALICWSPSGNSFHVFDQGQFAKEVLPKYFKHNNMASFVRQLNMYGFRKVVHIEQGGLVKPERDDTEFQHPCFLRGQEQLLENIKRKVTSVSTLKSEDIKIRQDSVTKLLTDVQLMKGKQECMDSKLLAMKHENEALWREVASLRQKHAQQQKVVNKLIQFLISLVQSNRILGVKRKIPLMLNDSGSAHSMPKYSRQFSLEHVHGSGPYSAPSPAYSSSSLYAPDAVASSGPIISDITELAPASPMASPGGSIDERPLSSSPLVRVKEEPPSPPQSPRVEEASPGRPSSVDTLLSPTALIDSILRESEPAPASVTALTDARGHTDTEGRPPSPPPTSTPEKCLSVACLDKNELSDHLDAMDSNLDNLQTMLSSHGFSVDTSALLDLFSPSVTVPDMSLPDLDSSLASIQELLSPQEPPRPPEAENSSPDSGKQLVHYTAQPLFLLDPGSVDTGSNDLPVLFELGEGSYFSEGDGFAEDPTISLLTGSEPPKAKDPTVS
ELF1, sequence (P32519 whole entry): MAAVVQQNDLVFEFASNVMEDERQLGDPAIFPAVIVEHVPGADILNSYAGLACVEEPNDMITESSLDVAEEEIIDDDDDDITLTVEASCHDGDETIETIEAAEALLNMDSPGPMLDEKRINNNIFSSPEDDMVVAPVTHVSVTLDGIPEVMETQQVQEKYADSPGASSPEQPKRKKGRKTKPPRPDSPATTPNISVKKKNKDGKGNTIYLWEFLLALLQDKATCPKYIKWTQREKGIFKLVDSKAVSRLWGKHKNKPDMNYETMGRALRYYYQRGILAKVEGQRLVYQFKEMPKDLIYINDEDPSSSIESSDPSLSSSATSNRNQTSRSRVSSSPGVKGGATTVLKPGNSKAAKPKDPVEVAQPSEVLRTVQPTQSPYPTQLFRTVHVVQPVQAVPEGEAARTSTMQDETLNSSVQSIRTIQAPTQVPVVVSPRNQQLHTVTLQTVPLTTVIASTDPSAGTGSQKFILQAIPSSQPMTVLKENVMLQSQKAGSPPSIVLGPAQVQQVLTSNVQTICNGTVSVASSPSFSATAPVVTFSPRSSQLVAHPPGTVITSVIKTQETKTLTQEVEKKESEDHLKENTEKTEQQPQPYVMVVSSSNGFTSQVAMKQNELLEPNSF

With TGTCTC the binding signal [1] was 1.31 fold enrichment (6-mer frequency, TF over GST control), the binding signal [2] was 1.31 fold enrichment (6-mer frequency, TF over GST control) and the binding signal [3] was 1.31 fold enrichment (6-mer frequency, TF over GST control). The binding signal [4] was 1.23 fold enrichment (6-mer frequency, TF over GST control), the binding signal [5] was 1.2 fold enrichment (6-mer frequency, TF over GST control) and the binding signal [6] was 1.22 fold enrichment (6-mer frequency, TF over GST control). The binding signal [7] was 1.29 fold enrichment (6-mer frequency, TF over GST control), the binding signal [8] was 1.28 fold enrichment (6-mer frequency, TF over GST control) and the binding signal [9] was 1.15 fold enrichment (6-mer frequency, TF over GST control). The binding signal [10] was 1.22 fold enrichment (6-mer frequency, TF over GST control), the binding signal [11] was 1.33 fold enrichment (6-mer frequency, TF over GST control) and the binding signal [12] was 1.01 fold enrichment (6-mer frequency, TF over GST control). The binding signal [13] was 1.11 fold enrichment (6-mer frequency, TF over GST control), the binding signal [14] was 1.36 fold enrichment (6-mer frequency, TF over GST control) and the binding signal [15] was 1.11 fold enrichment (6-mer frequency, TF over GST control). The binding signal [16] was 1.26 fold enrichment (6-mer frequency, TF over GST control), the binding signal [17] was 1.18 fold enrichment (6-mer frequency, TF over GST control) and the binding signal [18] was 1.22 fold enrichment (6-mer frequency, TF over GST control).
